SMILES strings stand for the structures. Active and inactive are the calls of the source. The calls were made as follows: active = hit-call score of the fitted dose curve at least 0.9, where 1 is the maximum; inactive = score below 0.9.

This test is described as follows: ATG_PXRE_CIS: Attagene CIS-FACTORIAL HepG2 Assay for human Pregnane X Receptor Element (PXRE) (AID 2282957). To be noted: HepG2 Attagene CIS-FACTORIAL PXRE reporter, mRNA; actives raise or lower the signal. Here is the method: ATG_CIS is a cell-based, multiplexed-readout assay that uses HepG2, a human liver cell line, with measurements taken at 24 hours after chemical dosing in a 24-well plate.ATG_PXRE_CIS is one of 52 assay component(s) measured or calculated from the ATG_CIS assay. It is designed to make measurements of mRNA induction, a form of inducible reporter, as detected with fluorescence intensity signals by Reverse transcription polymerase chain reaction (RT-PCR) and Capillary electrophoresis technology.Data from the assay component ATG_PXRE_CIS was analyzed into 1 assay endpoint. This assay endpoint, ATG_PXRE_CIS, was analyzed with bidirectional fitting relative to DMSO as the negative control and baseline of activity. Using a type of inducible reporter, measures of mRNA for gain or loss-of-signal activity can be used to understand the reporter gene at the transcription factor-level as they relate to the gene NR1I2. Furthermore, this assay endpoint can be referred to as a primary readout, because this assay has produced multiple assay endpoints where this one serves a reporter gene function. To generalize the intended target to other relatable targets, this assay endpoint is annotated to the nuclear receptor intended target family, where the subfamily is non-steroidal.
Human liver HepG2 cells are transiently transfected with multiple reporter transcription units (MRTUs) in 6-well plates using FuGene 6 reagent (Roche; 3 ml FuGene/1 mg DNA). The MRTU constructs are regulated by a cis-regulating element (promoter). […] A major difference between the CIS and TRANS system is that in CIS activities of endogenous TFs are measured, whereas the TRANS assay evaluates changes in activities of exogenous, chimeric NR-Gal4 proteins. […] At the end of 24 hour incubation, total RNA was isolated using TriZol reagent (Invitrogen). The isolated RNA is then reverse-transcribed using oligo(dT) primer and Mo-MLV reverse transcriptase (Invitrogen) with DNAse I (Ambion) treatment for 30 min. The one-tenth of the produced cDNA was amplified by PCR using Taq DNA polymerase (Invitrogen) and two reporter sequence-specific primers. The PCR products were fluorescently labeled by primer extension with 6-arboxyfluorescein (6-FAM) 5'-labeled reporter sequence-specific primer (2 min at 95 C, 20 s at 68 C and 10 min at 72 C) and these products were digested with 5U of HpaI (New England Biolabs) for 2h at 37 C. The fragments were purified using Qiaquick PCR columns (Qiagen), analyzed on an ABI 3130xL genetic analyzer (Applied Biosystems) with peak positions identified by using a set of X-rhodamine (ROX)-labeled MapMarker1000 molecular weight standards (BioVentures). The raw capillary electrophoresis data was processed using Attagraph software (Attagene).
`O=C1CCCC1`: the AC50 is 62.7 µM (active).
For `Cc1ccc(C(C)(C)C)cc1`, the call was inactive.
Turning to `CCC(CO)CO`, the call was inactive.
As for `COCC(C)N` (stereo not given), the AC50 is 83.6 µM (active).
Regarding `S=C(NC1CCCCC1)NC1CCCCC1`, the AC50 was 4.14 µM (active).
With `COC(=O)c1ccccc1OC`, the compound was classed as inactive.
`O=C(O)CCCCCCCCCC(=O)O`: the compound was classed as inactive.
With `C#CC1(O)CC[C@H]2[C@@H]3CCC4=CCCC[C@@H]4[C@H]3CC[C@@]21C` (stereo not given in full), the AC50 is 2.58 µM (active).
With `O=C1Nc2ccccc2C1(c1ccc(O)cc1)c1ccc(O)cc1`, the outcome was inactive.
For the compound `CC(=O)OCC(=O)[C@@]12N=C(C)O[C@@H]1C[C@H]1[C@@H]3CCC4=CC(=O)C=C[C@]4(C)[C@H]3[C@@H](O)C[C@@]12C`, the AC50 was 17.6 µM (active).
As for `Cc1ccc(N/N=c2\c(=O)cc/c(=N/Nc3ccc(S(=O)(=O)O)cc3)c2=O)c(C)c1`, the AC50 was 42.6 µM (active).
Take `C[Si](C)(C)O[Si](O)(O)O`: the concentration at half-maximal activity (AC50) was 26.9 µM (active).
On to `CC(CC=O)c1ccccc1` (stereo not given), for which the AC50 was 4.15 µM (active).
`O=C1CCCC(=O)O1`: the outcome was inactive.
Take `COc1c2ccoc2cc2oc(=O)ccc12`: the AC50 was 26.9 µM (active).
`O=S(=O)(O)c1cc(S(=O)(=O)O)c2ccc3c(S(=O)(=O)O)cc(S(=O)(=O)O)c4ccc1c2c43`: the call was inactive.
Consider `CCCCCC/C=C/C=O`, for which the AC50 was 37.8 µM (active).
Same read-out and setting: next, `CCOC(=O)c1ccc(N(C)C)cc1`: 28.1 µM (active).
For the compound `O=C1CCCCCCCCCCC(=O)OCCO1`, the compound was classed as inactive.
In the case of `C=CC(C)(CCC=C(C)C)OC(=O)C(C)C` (stereo not given), the half-maximal activity concentration (AC50) was 8.57 µM (active).
As for `FC(F)=C(F)OC(F)(F)C(F)(F)C(F)(F)F`, the compound was classed as inactive.
For `C=C(C)C(=O)OCCOc1ccccc1`, the AC50 is 68.5 µM (active).
`C=CC(=O)OCCOC1C2CCC1C1CC=CC12` (stereo not given): the outcome was inactive.
`C=C(C)[C@@H]1CCC2=CCC[C@@H](C)[C@]2(C)C1`: the AC50 is 1.52 µM (active).
Turning to `COC(=O)/C=C/C(C)=C\C=C\C(C)=C\C=C\C=C(C)\C=C\C=C(C)\C=C\C(=O)O`, the AC50 was 60.8 µM (active).
`C=C[Si](OC(C)=O)(OC(C)=O)OC(C)=O`: the AC50 was 3.6 µM (active).
Regarding `O=C1c2cccc(O)c2C(=O)c2c(O)cc(CO)cc21`, the AC50 was 8.72 µM (active).
Consider `CCCCC/C=C\C/C=C\CCCCCCCC(=O)OC`, for which the AC50 was 5.54 µM (active).
`CCN(Cc1cccc(S(=O)(=O)O)c1)c1ccc(C(=C2C=CC(=[N+](CC)Cc3cccc(S(=O)(=O)[O-])c3)C=C2)c2ccccc2)cc1`: the AC50 was 20.6 µM (active).
Regarding `CC(C)(C)c1ccc(OC(=O)c2ccccc2O)cc1`, the AC50 was 15.3 µM (active).
`C(=CC=Nc1ccccc1)C=CNc1ccccc1`: the AC50 was 32.3 µM (active).
Regarding `Cc1ccc([N+](=O)[O-])cc1S(=O)(=O)O`, the call was inactive.
`O=P(O)(O)Oc1ccccc1`: the compound was classed as inactive.
For `O=c1n(CCO)c(=O)n(CCO)c(=O)n1CCO`, the call was inactive.
On to `CCCCCCC(O)CO` (stereo not given), for which the outcome was inactive.
As to `CCN(CC)c1ccc(C(=O)c2ccccc2C(=O)O)c(O)c1`, the AC50 was 1.09 µM (active).
As to `CCCCCCCOC(=O)CCC`, the AC50 is 48 µM (active).
Regarding `O=C(Nc1cccc(C(F)(F)F)c1)c1cc(Br)cc(Br)c1O`, the call was inactive.
As to `CC(C)c1ccc2c(C(C)C)cc(C(C)C)c(S(=O)(=O)O)c2c1`, the AC50 was 1.56 µM (active).
Still for that read-out and setting: next, `CC(C)(c1cc(Br)c(OCCO)c(Br)c1)c1cc(Br)c(OCCO)c(Br)c1`: 0.484 µM (active).

What is called AC50 is the concentration giving half of the maximal activity seen.

These data come from PubChem BioAssay (EPA / NIEHS).
